Screens from PubChem BioAssay.
The list is not random: actives were taken first. Their share in the collection is about 0.71%.
IDE cell activ – human IDE activators in live cells, primary screen, fluorescence polarization, HEK cells, FAbeta-B substrate; 340,000 compounds, 0.073% hits; AID 493087, 2011; activation, % at 5.96 µM; FAbeta-B cleavage; 0% vehicle, 100% cell-free pure enzyme wells;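 active means activation above the mean of all tested compounds plus 3 SD, set per screening campaign, cut at about 17% in these data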
IDE cell inh – human IDE inhibitors in live cells, primary screen, fluorescence polarization, HEK cells, FAbetaB substrate; Insulin-degrading enzyme (Homo sapiens), P14735; FAbetaB cleavage; inhibition, % at 5.59 µM; 320,000 compounds, 0.41% hits; AID 434962, 2010;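 active means percent inhibition above the average of all tested compounds plus 3 SD, set per screening campaign, cut at about 16% in these data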;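 further: IDE supplied by intact live HEK cells; FP after avidin binding of uncleaved biotin substrate so inhibition keeps polarization high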
RTF Ca sens act – cardiac RTF calcium sensitivity activators, primary screen, biochemical, IANBD-TnC fluorescence, EC20 calcium; AID 493008, 2010; IANBD-labeled TnC RTF fluorescence at EC20 calcium; 0% EC20 calcium, 100% full calcium; activation, % at 7.2 µM; 340,000 compounds, 0.24% hits;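 active means activation above the mean over all tested compounds plus 3 SD, cut at about 30% in these data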;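 further: rise in fluorescence read as greater calcium sensitivity of cardiac thin filaments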
RTF Ca sens inh – cardiac RTF calcium sensitivity inhibitors, primary screen, biochemical, IANBD-TnC fluorescence, EC70 calcium; Troponin I, cardiac muscle (Homo sapiens) + Troponin T, cardiac muscle (Homo sapiens) + …; IANBD-labeled cardiac RTF, Ca2+ fluorescence; inhibition, % at 7.15 µM; 340,000 compounds, 0.12% hits; AID 493244, 2011;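 active means inhibition above the mean inhibition of all tested compounds plus 3 SD, cut at about 17% in these data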;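 further: assay run at fixed EC70 calcium of 1.6 mM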
IDE inh confirm – human IDE inhibitors in live cells, confirmation, fluorescence polarization, HEK cells, FAbetaB substrate | inhibition, % at 5.59 µM | FAbetaB cleavage | shares compounds with IDE cell inh | AID 435028, 2010 | 1,200 compounds, 51% hits;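 active means mean inhibition across triplicate wells above the cutoff set by the earlier primary insulin-degrading enzyme screen, cut at about 16% in these data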
HEK293 tox – cytotoxicity in HEK cells, cytotoxicity control for IDE inhibitor project, cell-based, luminescence. shares compounds with IDE cell inh. HEK293 cytotoxicity, ATP luminescence. inhibition, % at 5.59 µM. 1,200 compounds, 28% hits; in the data active means inhibition above about 22%
RTF Ca inh conf – cardiac RTF calcium sensitivity inhibitors, confirmation, biochemical, fluorescence readout | shares compounds with RTF Ca sens inh | reconstituted cardiac thin filaments | inhibition, % at 7.15 µM | 360 compounds, 8% hits | AID 504635, 2011; in the data active means inhibition above about 18%
Large screens that a line does not name were inactive (follow-up assays come after a bar, where shown); ! = a repeat was not active.

CC(C)(C)c1o[nH]c(=O)c1CC(N)C(=O)O (centres undefined)	RTF Ca sens inh 21 | RTF Ca inh conf inactive
COc1ccc(-n2c(/C=C/c3ccc(O)c(O)c3)nc3ccccc3c2=O)cc1	IDE cell inh 115 | IDE inh confirm 116 | HEK293 tox 23
O=c1c2ccccc2nc(/C=C/c2ccccn2)n1-c1ccccc1	none
CC1(C)OC(c2ccccc2)=C/C(=C/C=C2C(=O)NC(=O)NC2=O)O1	IDE cell inh 50, RTF Ca sens act 110 | IDE inh confirm 55 | HEK293 tox inactive
Cc1cccc(CN(C)C)c1OC(=O)N(C)C	RTF Ca sens inh 34 | RTF Ca inh conf inactive
COc1cc(/C=C/c2nc3ccccc3c(=O)n2-c2ccc(O)cc2)ccc1O	IDE cell inh 33 | IDE inh confirm 111 | HEK293 tox 34
O=C(NCCCN1CC1)Nc1cccc2ccccc12	none (no result: IDE cell inh)
O=c1c2ccccc2nc(/C=C/c2ccc3c(c2)OCO3)n1-c1ccccc1	none
Oc1ccc2c3c1O[C@H]1c4oc5ccccc5c4C[C@@]4(O)[C@@H](C2)N(CC2CC2)CC[C@]314	RTF Ca sens inh 27 | RTF Ca inh conf inactive
COC(=O)C1=C(c2ccc(F)cc2F)C[C@@H]2CC[C@H]1N2C(=O)N1CCC(C)CC1	none
CN(C)C1C(=O)C(C(N)=O)=C(O)C2(O)C(=O)C3=C(O)c4c(O)cccc4C(C)(O)C3C(O)C12 (centres undefined)	RTF Ca sens inh 30 | RTF Ca inh conf inactive
CSc1nc(C)c(Br)c(N2CC2)n1	none (no result: IDE cell inh)
CCOc1cc2c(cc1OCC)-n1cccc1C(c1c(O)cccc1OC)NC2 (centres undefined)	none
Cc1nc2ccccc2c(=O)n1-c1ccc(F)cc1F	none
COc1ccc(CN2CCN(Cc3ccccc3F)CC2)cc1	none
CCOC(=O)C1(CCc2ccccc2)CCN(C(C)CSC)CC1 (centres undefined)	none
Cc1nc2ccccc2c(=O)n1-c1cc(F)ccc1F	RTF Ca sens inh 28 | RTF Ca inh conf inactive
CC12CC3CC(C)(C1)CC(N)(C3)C2	RTF Ca sens inh 17! | RTF Ca inh conf inactive
Oc1ccc2c3c1O[C@H]1c4[nH]c5ccccc5c4C[C@@]4(O)[C@@H](C2)N(CC2CC2)CC[C@]314	none
C[N+]12CCC(CC1)C(=C(c1ccccc1)c1ccccc1)C2	RTF Ca sens inh 19 | RTF Ca inh conf inactive
CC(CC(C)(C)N1CC1)=NNC(=O)Nc1cccc2ccccc12	none (no result: IDE cell inh)
